In PubChem BioAssay (Tox21):
Values without a mark were called inactive. Calls come from the whole dose curve; as a rule, active = well fitted curve in the direction sought with a large enough effect in the repeat runs; inconclusive = weak or mixed curves; inactive = flat fitted curve, though single readings scatter.

test: qHTS assay to test for compound auto fluorescence at 590 nm (red) in HepG2 cells (AID 720674); conditions: HepG2 autofluorescence, red 540/590 nm, 1 h; series mostly up to 91.3 µM; fluorescence, relative to Rose Bengal: at the top concentration
Source text: U.S. Tox21 Program National Center for Advancing Translational Sciences [NCATS] NIH Chemical Genomics Center [NCGC] U.S. Environmental Protection Agency [EPA] National Institutes of Environmental Health Sciences [NIEHS] National Toxicology Program [NTP] U.S. Food and Drug Administration [FDA] Tox21 Assay Overview: Compound auto fluorescence often interferes with screening of the compound library against various biological targets and signaling pathways. Some of these compounds may have fluorophoric properties. Such properties may interfere with the assay outputs resulting in false positives and/or negatives. To decrease such complications and ensure the compound activities are relevant in terms of biological response, the Tox21 10K compound library was screened for auto fluorescence. From the fluorophores used as reporter signals in our screening assays, the auto fluorescence equivalencies of compounds against three fluorophores have been evaluated: Triamterene, Fluorescein and Rose Bengal sodium for blue, green and red fluorescence, respectively. The fluorescence intensities were measured using Excitation/Emission wavelengths at 405/460nm, 485/535nm and 540/590nm for blue, green and red labels, respectively. This assay includes the red fluorescence data.
Tox21 Assay Protocol Summary: 2,000 HepG2 cells in 5 uL of culture medium (MEM containing 10% FBS) per well were dispensed into black wall/clear bottom 1536-well plates using a Multidrop Combi Dispenser (ThermoFisher Scientific, Waltham, MA). The assay plates were incubated overnight at 37 C to allow cell attachment to the well bottom, followed by the transfer of 23 nL compound or DMSO vehicle by a pintool work station (Kalypsys , San Diego, CA). After the assay plates were incubated for 1 hr at 37 C and 5% CO2, fluorescence intensities in the assay plates were measured by an Envision (PerkinElmer, Shelton, CT) plate reader using three labels for measuring blue, green and red fluorescence at […] 460, 535 and 590 nm respectively.
% is set by controls: 0 for no effect and ±100 for the full control effect.

Structure (SMILES)	fluorescence, relative to Rose Bengal
CC(C)(O)C(=O)O	0.0694%
CC(O)C(C)O (stereo not given)	0.188% [at 95.7 µM]
CCCCCCCCCCCCSCCOCCO	-0.643% [at 46 µM]
N#CCCCC(C#N)CCC#N (stereo not given)	-0.0886%
CC1=C(C)C(=O)C(C(CCCCCC(=O)O)c2ccccc2)=C(C)C1=O (stereo not given)	-0.457% [at 46 µM]
CCCCCC1CCC(=O)O1 (stereo not given)	0.193%
Clc1ccccc1-c1nc(-c2ccncc2)no1	-0.134% [at 46 µM]
CCCCCCCCS	-0.688% [at 95.7 µM]
Sc1nc(S)nc(S)n1	-0.083% [at 46 µM]
CCc1c(C)[nH]c2c1C(=O)C(CN1CCOCC1)CC2 (stereo not given)	0.262% [at 18.6 µM]
O=C(NC1CCN(CCc2c[nH]c3ccccc23)CC1)c1ccccc1	-0.637% [at 46 µM]
O=C(c1ccc(Cl)cc1)c1ccc(Cl)cc1	0.0087%
c1ccc(-c2ccc(-c3ccccc3)cc2)cc1	-0.399% [at 18.6 µM]
C1=COCCC1	-0.0597%
CC(C)(C(=O)O)c1ccc(C(O)CCCN2CCC(C(O)(c3ccccc3)c3ccccc3)CC2)cc1 (stereo not given)	-0.279% [at 46 µM]
CCCC1CCCC(=O)O1 (stereo not given)	0.0361%
COC(=O)c1cc(Cl)ccc1[N+](=O)[O-]	-0.0006%
O=C(Nc1ccccc1)c1cc([N+](=O)[O-])ccc1Cl	0.3%
O=C(Nc1ccc2c(c1)Cc1ccccc1-2)C(F)(F)F	0.0068%
CC1(C)[C@@H]2CC[C@]3(C2)[C@@H]1C(=O)CCC3(C)C	-0.208%

Structure (SMILES)	fluorescence, relative to Rose Bengal
O=C(O)c1ccc2c(c1)nc(C(=O)NC1CCN(C3CC3)CC1)n2Cc1cc(-c2ccc(Cl)s2)on1	0.429% [at 18.6 µM]
Nc1ncnc2c1ncn2[C@@H]1O[C@H](CO)[C@@H](O)[C@H]1O	-0.206% [at 46 µM]
O=C1OC(=O)C2CC=CCC12 (stereo not given)	0.108%
Cc1cc(SC2=C(O)C[C@@](CCc3ccc(N)cc3)(C(C)C)OC2=O)c(C(C)(C)C)cc1CO	-0.152%
CCCCCCCCNC	-0.109%
NC(=O)c1cc[n+](CC2=C(C(=O)[O-])N3C(=O)[C@@H](NC(=O)Cc4cccs4)[C@H]3SC2)cc1	-0.33% [at 18.6 µM]
CCc1ccc(C(=O)C(C)CN2CCCCC2)cc1 (stereo not given)	0.218% [at 46 µM]
CCCCCCCCCCCCCCCCCCCl	-0.0738% [at 3.72 µM]
CCCCCCCCC(=O)OCC(C)OC(=O)CCCCCCCC (stereo not given)	-0.0104% [at 95.7 µM]
C=CC(O)CCCCC (stereo not given)	0.058%
Nc1ccc(-c2ccc(F)cc2)cc1	0.217%
CCCCCCC/C=C/C=O	0.302%
Oc1ccc(CCNCCCCCCNCCc2ccccc2)cc1O	-0.0567% [at 46 µM]
CO[C@@H]1[C@@H](O[C@@H]2O[C@H](C)[C@@H](O[C@H]3C[C@@](C)(O)[C@@H](O)[C@H](C)O3)[C@H](N(C)C)[C@H]2O)[C@@H](CC=O)C[C@@H](C)[C@@H](O[C@@H]2CC[C@H](N(C)C)[C@@H](C)O2)/C=C/C=C/C[C@@H](C)OC(=O)C[C@H]1OC(C)=O	0.0482% [at 46 µM]
C(/C=C/C=C/Nc1ccccc1)=Nc1ccccc1	-0.504%
OCCc1ccncc1	-0.113%
O=C(O)c1ccncc1	0.1% [at 95.7 µM]
Cc1nc(C)c(C)nc1C	-0.565%
CC(C)Cc1nccs1	-0.0764% [at 95.7 µM]
CCC1=C(C)CN(C(=O)NCCc2ccc(S(=O)(=O)NC(=O)NC3CCC(C)CC3)cc2)C1=O (stereo not given)	-0.0553% [at 46 µM]
